ALOX12 inhib: qHTS Assay for Inhibitors of 12-hLO (12-human lipoxygenase); purified 12-hLO, xylenol orange hydroperoxide absorbance; Potency, µM (doses to about 57.1 µM), inactives show at the highest dose activity change, negative = inhibition, usual class: inhibitors; 0.12% of 150,000 active; AID 1452, 2008; further: potency means the concentration at half of the fitted maximal effect; nearly all actives have a fitted effect of over 55% in size
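Hydroperoxide output read as Fe(III)-xylenol orange absorbance, 573-to-405 nm ratio, after 30 min reaction with 40 uM arachidonic acid. Enzyme: 150 nM purified human 12hLO, 15 min compound preincubation; 25 mM Hepes pH 7.0, room temperature.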
GLA inh pH 4.5: qHTS Assay for Inhibitors of Human alpha-Galactosidase at pH 4.5; Alpha-galactosidase A (Homo sapiens), P06280; purified enzyme, 4-MU-alpha-Gal fluorescence, pH 4.5; activity change, negative = inhibition, % at 105 µM; 230,000 tested, under 10 active; AID 1467, 2008;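 further: 0% = full activity with enzyme and -100% = basal without enzyme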
HPGD block: qHTS Assay for Inhibitors of HPGD (15-Hydroxyprostaglandin Dehydrogenase). Potency, µM, inactives show top-dose activity change, negative = inhibition, most hits filed as inhibitors. AID 894, 2007. 15-hydroxyprostaglandin dehydrogenase [NAD(+)] (Homo sapiens), P15428. purified HPGD, NADH fluorescence kinetic, PGE2 substrate. 4.3% of 150,000 active; active means well fitted inhibition curve with a large enough effect, not every such curve was filed as active; inconclusive means small, poorly fitted or top-dose-only effect, or another doubt; inactive means no such curve, though single readings can be large or run the other way; further: potency means the concentration at half of the fitted maximal effect
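NADH formation kinetics: reaction with 30 uM PGE2 and 1 mM NAD+ (final), 20 nM enzyme, Tris-HCl pH 8 with Tween 20, after 15 min compound preincubation at room temperature. Fluorescence change, last versus first of five reads.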
ALDH1A1 block: qHTS Assay for Inhibitors of Aldehyde Dehydrogenase 1 (ALDH1A1); Aldehyde dehydrogenase 1A1 (Homo sapiens), P00352; 7.3% of 220,000 active; Purified ALDH1A1, NADH fluorescence, propionaldehyde substrate; Potency, µM (series often up to 75.3 µM), without a hit: at the top dose activity, negative = inhibition, hits mostly inhibitors; active means well fitted inhibition curve with a large enough effect, not every such curve was filed as active; inconclusive means small, poorly fitted or top-dose-only effect, or another doubt; inactive means no such curve, though single readings can be large or run the other way;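 further: potency means the concentration at half of the fitted maximal effect; plate controls were no enzyme wells and a reference inhibitor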
Target sequence (P00352 whole entry, looked up): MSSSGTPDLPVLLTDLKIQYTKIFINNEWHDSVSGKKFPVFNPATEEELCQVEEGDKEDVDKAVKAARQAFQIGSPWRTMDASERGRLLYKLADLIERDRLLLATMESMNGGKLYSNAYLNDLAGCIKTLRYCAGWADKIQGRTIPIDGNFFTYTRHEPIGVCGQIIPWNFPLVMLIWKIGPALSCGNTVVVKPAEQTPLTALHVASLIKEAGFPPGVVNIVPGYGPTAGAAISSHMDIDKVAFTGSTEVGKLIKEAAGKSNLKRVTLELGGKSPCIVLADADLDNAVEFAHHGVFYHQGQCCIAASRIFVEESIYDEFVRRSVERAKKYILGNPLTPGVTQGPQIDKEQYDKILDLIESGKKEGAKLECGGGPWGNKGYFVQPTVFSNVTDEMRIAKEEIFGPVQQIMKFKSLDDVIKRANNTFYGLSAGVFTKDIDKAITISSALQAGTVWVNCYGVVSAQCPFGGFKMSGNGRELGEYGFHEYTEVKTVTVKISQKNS
PNC inhibitor: High Content Assay for Compounds that inhibit the Assembly of the Perinucleolar Compartment; PC3M PTB-GFP, PNC prevalence imaging, 16 h; hits give low values; activity change (PNC), negative = inhibition, % at 10 µM; 3.1% of 140,000 active; AID 2417, 2010;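 active means readout at or below -70, meaning at least 70% loss of cells showing the perinucleolar compartment, a nuclear body marking cancer cells; inconclusive means readout between -30 and a set limit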;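 further: plate controls were DMSO wells for no effect and camptothecin positive control wells for full effect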
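Compounds are pinned in duplicate onto adhered PC3M cells stably expressing GFP-tagged PTB and incubated 16 h at 37 C. Cells are then fixed, nuclei stained with Hoechst, and PNC-positive cells counted.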
aGal spleen mod: qHTS Assay for Inhibitors and Activators of Human alpha-Galactosidase From Spleen Homogenate | Alpha-galactosidase A (Homo sapiens), P06280 | human spleen homogenate, 4MU-alpha-Gal fluorescence, 40 min | Potency, µM (series often up to 80 µM), for inactives: at the top dose activity change, negative = inhibition, hits mostly inhibitors | 0.008% of 240,000 active | AID 2107, 2009;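 further: potency means the concentration at half of the fitted maximal effect; 0% = enzyme with vehicle and -100% = no enzyme basal signal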
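Human spleen homogenate (1 ug) as enzyme source, 4-methylumbelliferyl-alpha-D-galactopyranoside 1 mM final, citrate/phosphate pH 5.0 with 0.01% Tween-20. Compounds 40 min at 37C, NaOH/glycine stop; fluorescence Ex 365/Em 440, Hill-fit AC50.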
Active calls of the source: *; [ ] = another dose, or the depositor's remark. This is a sample that favours compounds with a hit; in the whole collection about 10% have one here. Unless noted, the call rests on the fitted dose curve; in most records, active means well fitted curve in the direction sought with a large enough effect; inconclusive means small, poorly fitted or top-dose-only effect, or another doubt; inactive means no such curve, though single readings can be large; an effect the other way counts as inactive or inconclusive. Unless noted, on the % scale 0 is the no-effect control and ±100 the full control effect.

`CC1(C)CC(=O)C2=C(C1)N=C1SCCC(=O)N1C2c1cccc([N+](=O)[O-])c1` (configuration not stated) gave GLA inh pH 4.5 1, ALDH1A1 block 10µM* and aGal spleen mod -2%.
CCn1c(SCC#N)nc2c(c1=O)C1(CCCC1)Cc1ccccc1-2 was read as ALOX12 inhib -5%, GLA inh pH 4.5 -7, HPGD block -11%, ALDH1A1 block 0%, PNC inhibitor inconclusive and aGal spleen mod 3%.
`CCOc1ccc2c(c1)nc(SCC(=O)c1cccs1)n2C` gave ALOX12 inhib -6%, GLA inh pH 4.5 4, HPGD block -10%, ALDH1A1 block inconclusive, PNC inhibitor 48 and aGal spleen mod 6%.
Screening CCCOC(=O)c1ccc(NC(=O)COC)cc1 returned ALOX12 inhib 6%, GLA inh pH 4.5 0, HPGD block inconclusive, ALDH1A1 block -12%, PNC inhibitor 47 and aGal spleen mod -8%.
`CCN1C(=O)C(O)(CC(=O)c2cc(C)ccc2C)c2ccccc21` (configuration not stated) gave ALOX12 inhib 2%, GLA inh pH 4.5 6, HPGD block -10%, ALDH1A1 block inconclusive, PNC inhibitor 12 and aGal spleen mod 4%.
Screening CC(C)Cn1c(SCC(=O)N2CCN(C(=O)c3ccco3)CC2)nc2ccccc2c1=O returned GLA inh pH 4.5 6, ALDH1A1 block 32µM* and aGal spleen mod 2%.
`COc1cccc(C2=NNC(=NCc3ccccc3)SC2)c1` gave GLA inh pH 4.5 9, ALDH1A1 block inconclusive and aGal spleen mod -2%.
For Cc1nn2c(-c3ccccn3)ccnc2c1Br the results were GLA inh pH 4.5 0, ALDH1A1 block 3% and aGal spleen mod 1%.
For Brc1ccc(C2=Nn3c(Cn4nnc5ccccc54)nnc3SC2)cc1 the results were GLA inh pH 4.5 5 and aGal spleen mod 2%.
Cc1[nH]n(-c2ccccc2)c(=O)c1C(C[N+](=O)[O-])c1ccc(Cl)cc1 (configuration not stated) was read as ALOX12 inhib -8%, GLA inh pH 4.5 5, HPGD block 28µM*, ALDH1A1 block 20µM*, PNC inhibitor 13 and aGal spleen mod 4%.
CC(C)Oc1cccc(-c2nnc(SCC(=O)Nc3ccc4c(c3)OCCO4)n2N)c1 was read as ALOX12 inhib 3%, GLA inh pH 4.5 3, HPGD block -12%, ALDH1A1 block 13µM*, PNC inhibitor -8 and aGal spleen mod 4%.
`COc1cccc(CN2CCNC(=O)C2CC(=O)NCCn2cccn2)c1OC` (configuration not stated) gave GLA inh pH 4.5 -2, ALDH1A1 block 2% and aGal spleen mod 10%.
C/C=C1\COC(C(=O)NCCCN2CCCC2=O)(C(F)(F)F)C=C1C=C(C)C (configuration not stated) was read as aGal spleen mod -7%.
CC[N+]1(C)C2CCC1CC(OC(=O)[C@H]1CCC(C(=O)OC3CC4CCC(C3)[N+]4(C)CC)(c3ccccc3)c3ccccc31)C2 (some centres not stated) was read as ALDH1A1 block 2% and aGal spleen mod 7%.
For COc1cc(C(=O)N2CCC(NC(=O)C(Cc3ccccc3C)NC(C)=O)CC2)cc(OC)c1OC (configuration not stated) the results were ALOX12 inhib 4%, GLA inh pH 4.5 3, HPGD block -4%, ALDH1A1 block 3%, PNC inhibitor 20 and aGal spleen mod 0%.
`COc1ccc(C(c2c(C)[nH]n(-c3ccccc3)c2=O)c2c(C)[nH]n(-c3ccccc3)c2=O)cc1OC` gave ALOX12 inhib -14%, GLA inh pH 4.5 -5, HPGD block inconclusive, ALDH1A1 block 8.9µM*, PNC inhibitor inconclusive and aGal spleen mod -8%.
`COc1ccc2c(c1)sc(=N)n2C` gave GLA inh pH 4.5 16, ALDH1A1 block 20µM* and aGal spleen mod 8%.
Screening Cc1nc2ccc(NC(=O)c3ccco3)cc2nc1C returned GLA inh pH 4.5 -1, ALDH1A1 block inconclusive and aGal spleen mod 6%.
For CCCCN=CC1=C(O)C(C(=O)OC)C(C)(C)CC1=O (configuration not stated) the results were ALOX12 inhib 4%, GLA inh pH 4.5 9, HPGD block -2%, ALDH1A1 block -6%, PNC inhibitor -86* and aGal spleen mod 0%.
For Cc1[nH]c2ccccc2c1C(=O)CSC(=S)N(C)C1CCCCC1 the results were ALOX12 inhib -3%, GLA inh pH 4.5 -23, HPGD block -7%, ALDH1A1 block inconclusive, PNC inhibitor inconclusive and aGal spleen mod -9%.
For COc1ccc2c(Cl)c(C(=O)NCC3CCCO3)sc2c1Cl (configuration not stated) the results were ALOX12 inhib -2%, GLA inh pH 4.5 7, HPGD block -17%, ALDH1A1 block 2%, PNC inhibitor 6 and aGal spleen mod 3%.
Nc1nc2[nH]c(=O)[nH]c2c(=O)[nH]1 was read as ALOX12 inhib -1%, GLA inh pH 4.5 -1, HPGD block -4%, ALDH1A1 block 11% and aGal spleen mod 2%.
`Cc1ccc(S(=O)(=O)Cc2c(C)noc2C)cc1` gave ALOX12 inhib -2%, GLA inh pH 4.5 4, HPGD block -15%, ALDH1A1 block 3%, PNC inhibitor 13 and aGal spleen mod 3%.
For O=C(COC(=O)c1ccccn1)NC12CC3CC(CC(C3)C1)C2 the results were ALOX12 inhib 1%, GLA inh pH 4.5 10, HPGD block 0%, ALDH1A1 block 7%, PNC inhibitor 30 and aGal spleen mod 0%.
Screening CC(C)OCC(O)CS(=O)(=O)Cc1ccccc1 (configuration not stated) returned ALOX12 inhib 5%, GLA inh pH 4.5 -2, HPGD block 13µM*, ALDH1A1 block 13%, PNC inhibitor 33 and aGal spleen mod 0%.
Screening N#C/C(=C\C=C\c1ccccc1[N+](=O)[O-])C(=O)NC1CCCCC1 returned GLA inh pH 4.5 -4, ALDH1A1 block 25µM* and aGal spleen mod -1%.
Screening CC(=O)NC(=S)Nc1sc2c(c1C(N)=O)CCC(C)C2 (configuration not stated) returned GLA inh pH 4.5 6, ALDH1A1 block 8.9µM* and aGal spleen mod 1%.
S=C1NC(c2ccccc2)=CC(c2ccccc2)N1 (configuration not stated) was read as GLA inh pH 4.5 3, ALDH1A1 block 0.89µM* and aGal spleen mod 0%.

Compound activity as filed in PubChem.
